Bioassay records: PubChem BioAssay, Sanford-Burnham Center for Chemical Genomics
An excerpt weighted towards active compounds, which were near 28% of everything screened.
CYP2C19 inh = inhibitors of human CYP2C19. P33261. CYP2C19 Supersomes, luciferin-H EGE luminescence, 30 min. inhibition, % at 5 µM. hit rate 21% among 96,000. AID 778;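 active = CYP2C19 inhibition above a set limit at 5 µM in the primary screen, cut at about 50% in these data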;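 also: plate controls were negative control wells for no effect and 2.5 mM tranylcypromine positive control for full effect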
CYP2C9 inhib = human CYP2C9 inhibition; P11712; CYP2C9 Supersomes, luciferin-H conversion, luminescence; inhibition, % at 5 µM; hit rate 20% among 96,000; AID 777;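 active = blocking of liver enzyme CYP2C9 beyond about 50% at 5 µM, limit read from the data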
Target sequence (P11712 whole entry, looked up): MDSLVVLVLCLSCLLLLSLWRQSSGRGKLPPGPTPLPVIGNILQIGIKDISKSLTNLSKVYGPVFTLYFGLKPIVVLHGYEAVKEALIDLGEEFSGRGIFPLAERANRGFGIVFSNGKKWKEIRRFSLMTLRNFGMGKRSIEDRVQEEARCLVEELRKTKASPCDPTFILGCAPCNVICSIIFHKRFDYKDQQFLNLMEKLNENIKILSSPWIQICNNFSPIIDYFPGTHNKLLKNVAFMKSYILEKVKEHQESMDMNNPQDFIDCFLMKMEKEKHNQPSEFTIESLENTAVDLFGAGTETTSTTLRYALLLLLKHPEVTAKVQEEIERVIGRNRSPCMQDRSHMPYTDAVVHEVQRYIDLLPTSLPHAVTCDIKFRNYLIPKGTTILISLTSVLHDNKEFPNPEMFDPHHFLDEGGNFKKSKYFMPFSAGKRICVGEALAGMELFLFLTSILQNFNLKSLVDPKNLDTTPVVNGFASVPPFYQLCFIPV
Mac1 fbg enh = CD11b/CD18-fibrinogen binding enhancement | K562 CD11b/CD18 adhesion to fibrinogen, ATPlite luminescence | AID 1499 | hit rate 0.07% among 93,000 | activation, % at 10 µM;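 active = 10 µM primary screen giving 50% or more activity, confirmed by 40% or more on retest at that dose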
CYP2C9 activ = increases human cytochrome P450 2C9 activity | P11712 | recombinant CYP2C9, luciferin-H conversion, luminescence; active compounds read high; factor 1 = untreated enzyme, 0 = blocked | activation factor at 5 µM | hit rate 1.4% among 96,000 | AID 1024;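 active = activation factor of 2 or more for CYP2C9 at a 5 µM dose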;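 also: 0 = sulfaphenazole-blocked wells and 1 = vehicle-only wells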
Mac1 fbg inh = inhibitors of human CD11b/CD18 binding to fibrinogen. P05107+P11215. K562 CD11b/CD18 adhesion to fibrinogen, ATPlite luminescence; Mn2+ added to activate the integrin. inhibition, % at 10 µM. hit rate 0.54% among 93,000. AID 1497;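 active = primary inhibition of 50% or more at 10 µM, then 40% or more on retest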
CYP2C19 activ = activators of human cytochrome P450 2C19. P33261. recombinant CYP2C19, luciferin-H EGE luminescence; active compounds read high; 0 = fully inhibited enzyme, 1 = untreated enzyme. activation factor at 5 µM. 96,000 tested, under 10 active;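 active = activation factor of at least 2 at 5 µM in the primary screen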;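 also: 0 = wells with 2.5 mM tranylcypromine and 1 = vehicle-only wells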
An asterisk follows results filed as active; / = no result shown.

SMILES | CYP2C19 inh | CYP2C9 inhib | Mac1 fbg enh | CYP2C9 activ | Mac1 fbg inh | CYP2C19 activ
Cn1c(NC(=O)c2cccs2)c(-c2cccs2)c(=O)c2ccccc21 | 4 | 67* | -3 | 0.3 | -13 | 1
CC#CCCCC(=O)Nc1ccc(C(=O)O)cc1 | -3 | 4 | / | 1 | / | 1
O=S(=O)(NCc1ccccc1)c1cccc2cccnc12 | 79* | 78* | 2 | 0.2 | -4 | 0.2
O=C(Nc1cccnc1)C1CCCN1S(=O)(=O)c1ccc(Cl)c(Cl)c1 (configuration not stated) | 15 | 69* | -1 | 0.3 | -7 | 0.8
CCC(CC)c1nnc(NC(=O)CCCN2C(=O)c3ccccc3C2=O)s1 | 41 | 72* | -5 | 0.3 | -8 | 0.6
CN1CCN(C/C(=C2/N=C(c3ccccc3)OC2=O)N(C)C)CC1 | -8 | -11 | -2 | 1.1 | -5 | 1.1
O=C(CCCSc1nc2ccccc2s1)NCc1ccc2c(c1)OCO2 | / | / | -4 | / | 30 | /
COc1ccccc1N1CCN(C(=O)c2ccc(CS(=O)(=O)c3ccccc3OC)o2)CC1 | 35 | 79* | 3 | 0.2 | -24 | 0.7
COc1ccc(Nc2nccc3c2nnn3C)cc1 | 39 | 12 | 2 | 0.9 | 4 | 0.6
CC1CCCC(C)N1C(=O)CSc1nnnn1Cc1ccccc1 (configuration not stated) | 20 | 5 | -1 | 0.9 | -6 | 0.8
C=CCc1ccc(OCCOc2cccc3ccc(C)nc23)c(OC)c1 | 36 | -107 | / | 2.1* | / | 0.6
COC(=O)C1=C(C)N(C)C(C)=C(C(=O)OC)C1c1ccncc1 | 78* | 79* | -2 | 0.2 | 2 | 0.2
CC(C)(C)n1nnnc1C(c1cccnc1)N(Cc1ccccc1)Cc1cccs1 (configuration not stated) | 48 | 61* | 0 | 0.4 | -9 | 0.5
Cc1ccc(-n2nc(C)c3c2OC(N)=C(C#N)C3c2cccs2)cc1 (configuration not stated) | 7 | 27 | -3 | 0.7 | 3 | 0.9
CC(C)CC(=O)c1c[nH]c(C(=O)NCc2cccs2)c1 | 11 | 20 | -5 | 0.8 | 9 | 0.9
COCCN(C(=O)C1CC1)c1nnc(-c2cccc(C)c2)s1 | 72* | 80* | 0 | 0.2 | 12 | 0.3
CCOc1ccc(-n2c(C)nnc2SCC(=O)N(CC)CC)cc1 | 5 | 0 | -3 | 1 | -11 | 0.9
O=c1c2ccccc2ncn1-c1ccc2c(c1)OCCO2 | 19 | 12 | 5 | 0.9 | 8 | 0.8
O=c1ccn(Cc2ccccc2)c(=O)n1Cc1ccccc1 | 78* | 16 | -2 | 0.8 | 0 | 0.2
CCn1c(=O)cc(SCC(=O)Nc2ccc3c(c2)OCCO3)c2ccccc21 | 61* | -101 | 3 | 2* | 1 | 0.4
Brc1ccccc1Cn1c(-c2cscn2)nc2ccccc21 | 56* | 15 | 0 | 0.8 | -34 | 0.4
O=C(NCc1ccco1)c1cc2ccc(O)cc2oc1=O | 97* | 93* | -4 | 0.1 | -6 | 0
O=C(CCC1COc2ccccc2O1)Nc1ccc(Cl)cn1 (configuration not stated) | 75* | 7 | 11 | 0.9 | -9 | 0.3
COc1ccccc1-c1cc(C(=O)N2CCN(c3ccccc3OC)CC2)no1 | 54* | -172 | 5 | 2.7* | 1 | 0.5
CC(C)COc1ccc(C(=O)Nc2ccccc2[N+](=O)[O-])cc1 | / | / | -3 | / | -2 | /
SMILES | CYP2C19 inh | CYP2C9 inhib | Mac1 fbg enh | CYP2C9 activ | Mac1 fbg inh | CYP2C19 activ
COc1ccc2nc(NC(=O)CN3CCN(C)CC3)sc2c1 | -6 | -5 | -5 | 1 | -3 | 1.1
COc1ccccc1NC(=O)CSc1nnc(-c2ccc(NC(C)=O)cc2)n1C | -5 | 24 | -3 | 0.8 | 6 | 1
COc1cccc(C2=NOC(C(=O)NC3CCCCC3)C2)c1 (configuration not stated) | 10 | -190 | 0 | 2.9* | -3 | 0.9
C=CCNC(=O)C(=O)NN=C1CCN(C)CC1 | -8 | -4 | -3 | 1 | -5 | 1.1
CCCC1CCC(C(=O)Nn2cnc3ccccc3c2=O)CC1 (configuration not stated) | 58* | 56* | / | 0.4 | / | 0.4
Cc1ccc(CN(c2ccc(C(=O)NCc3cccnc3)cc2)S(C)(=O)=O)cc1 | 93* | 94* | -1 | 0.1 | -5 | 0.1
Cc1cc(O)c(C(C)C)cc1NC(=O)c1ccc(Cl)cc1 | 49 | 3 | -7 | 1 | 6 | 0.5
COc1cc(/C=N/NC(=O)c2cccnc2)ccc1OCC(=O)N1CCOCC1 | / | / | -1 | / | -3 | /
Cc1ccc(C(=O)NC(c2ccccc2)C(Cl)Cl)cc1 (configuration not stated) | / | / | 6 | / | 9 | /
COc1cc2c(C#N)c(N3CCc4ccccc4C3)nc(N)c2c(N)n1 | 81* | 85* | 7 | 0.2 | 42 | 0.2
Cc1cccc(N2CCN(C(=O)c3csc4ccccc34)CC2C)c1 (configuration not stated) | / | / | -2 | / | -6 | /
Clc1ccc(-c2nc3cnccn3c2Nc2ccc3c(c2)OCO3)cc1 | 87* | 82* | 6 | 0.2 | 1 | 0.1
Cc1ccc(S(=O)(=O)N2CCN(C3CC(=O)N(Cc4ccccc4)C3=O)CC2)cc1C (configuration not stated) | 60* | -58 | 0 | 1.6 | 3 | 0.4
COc1ccc(Cc2nnc(NC(=O)c3cccs3)s2)cc1 | 9 | 69* | -3 | 0.3 | 11 | 0.9
CC(=O)Nc1ccc(S(=O)(=O)Oc2ccc(N3C(=O)C4CCCCC4C3=O)cc2)cc1 (configuration not stated) | 26 | 47 | -5 | 0.5 | 9 | 0.7
CCC1CCC/C1=N\NC(=O)c1cc(C)[nH]n1 (configuration not stated) | 20 | 9 | -2 | 0.9 | -4 | 0.8
Cn1c(CNc2ccc(Cl)cc2)nnc1SCc1ccccc1 | 34 | 57* | 0 | 0.4 | -9 | 0.7
O=C1c2ccccc2COc2ccc(O)cc21 | 18 | -15 | / | 1.1 | / | 0.8
CCOc1cc2c(C#N)c(N3CCNCC3)nc(N)c2c(N)n1 | 23 | 49 | 3 | 0.5 | 11 | 0.8
Cc1cc(=O)oc2cc(OCC3CC(c4ccc(Cl)cc4)=NO3)ccc12 (configuration not stated) | 51* | 43 | -3 | 0.6 | 34 | 0.5
Cc1cccc(N2CCN(C(=O)n3ccnc3)CC2)c1C | 100* | 86* | 1 | 0.1 | -7 | 0
CCCNC(=O)c1c(N)n(-c2cc(OC)cc(OC)c2)c2nc3ccccc3nc12 | 31 | 70* | 4 | 0.3 | 12 | 0.7
CC1=C(n2nnc3ccccc32)C(c2ccccc2)C(C#N)=C(N)O1 (configuration not stated) | 30 | 26 | -3 | 0.7 | -6 | 0.7
